ChEMBL document CHEMBL4888484, “Replenishing the malaria drug discovery pipeline: Screening and hit evaluation of the MMV Hit Generation Library 1 (HGL1) against asexual blood stage Plasmodium falciparum ,using a nano luciferase reporter read-out” (2022)
Among all 150,000 compounds or so, about 540 (0.36%) showed an effect of 50% or more. The full list was thinned out, with strong results kept by preference.

Each compound was assayed on Plasmodium falciparum (assay: Primary screen in NF54 nanoGlo assay, in single point, at 2uM, 72h; a lower Z score goes with more inhibition). Conditions: timepoint 72 hour.
Type: functional, Erythrocyte
`CCOc1ccc(-c2noc([C@@H]3Cc4ccccc4N3C(C)=O)n2)cc1Cl` was tested, and the “% Inhibition” value was 19% and the Z score was -2.19.
For `Cc1ccsc1C(=O)NCCNc1ncccn1`, the “% Inhibition” value was -7% and the Z score was 0.93.
For `CN(C[C@@H]1CCCN2CCCC[C@H]12)C(=O)Cc1c[nH]c2ccccc12`, the “% Inhibition” value was -1% and the Z score was 0.06.
`COc1ccc(C(=O)c2oc3ccccc3c2NC(=O)c2csnn2)cc1Cl` was tested, and the “% Inhibition” value was -18% and the Z score was 1.56.
`CCC(=O)N(Cc1ccc(-c2ccc(Cl)cc2)o1)[C@H]1CCS(=O)(=O)C1` was tested, and the “% Inhibition” value was 63% and the Z score was -8.22.
`Cn1cc(C(=O)N[C@H]2CCN(c3ccc(F)c(Cl)c3)C2)cn1` was tested, and the “% Inhibition” value was -3% and the Z score was 0.57.
`CCC(C)NCC(O)Cn1c(-c2ccccc2)c(-c2ccccc2)c2cc(C)ccc21` (stereo not given) was tested, and the “% Inhibition” value was 93% and the Z score was -10.06.
For `C[C@H](NC(=O)c1ccccc1)C(=O)NCC1(N2CCOCC2)CCCCC1`, the “% Inhibition” value was -4% and the Z score was 0.39.
For `CC(C)Oc1ccc(-c2cc(C(F)(F)F)n3nc(-c4ccccc4)c(-c4ccccc4)c3n2)cc1`, the “% Inhibition” value was -15% and the Z score was 1.87.
In the case of `Cc1ccc(CN2CCC3(CC2)c2nc[nH]c2CCN3C(=O)C2CCC2)cc1C`, the “% Inhibition” value is reported as -14% and the Z score is reported as 1.47.
For `COc1ccc(-c2c(-c3ccc(C)c(C)c3)[nH]c3c2c(=O)[nH]c(=O)n3C)cc1`, the “% Inhibition” value was -4% and the Z score was 0.68.
`OC1CCN(Cc2ccc(CNc3ccc(F)cn3)cc2)CC1` was tested, and the “% Inhibition” value was -6% and the Z score was 0.93.
For `c1ccc(C(c2ccccc2)N2CCN(c3nn4cnnc4c4ccccc34)CC2)cc1`, the “% Inhibition” value was 81% and the Z score was -11.8.
In the case of `COc1cc(OC)cc(-c2c3c(O)nn(C(C)C)c3nc3[nH]c(=O)n(C)c23)c1`, the “% Inhibition” value is reported as -3% and the Z score is reported as 0.3.
With `N[C@H]1CC2(CCC2)Oc2ccc(Br)cc21` the “% Inhibition” value was -4% and the Z score was 0.62.
`FC(F)(F)c1ccc(N2CCCN(Cc3nc4ccccc4o3)CC2)nc1` was tested, and the “% Inhibition” value was -8% and the Z score was 0.8.
With `COc1ccc(Nc2nnc(-c3ccc(NC(=O)C(=O)NCCCn4ccnc4)cc3)s2)cc1` the “% Inhibition” value was 66% and the Z score was -7.06.
In the case of `O=C(CCCn1cccn1)NS(=O)(=O)c1ccc2ccccc2c1`, the “% Inhibition” value is reported as -7% and the Z score is reported as 0.99.
In the case of `CCCN1CCN(C(=O)c2ccnc(N3CCN[C@H](c4ccccc4)C3)c2)CC1`, the “% Inhibition” value is reported as -13% and the Z score is reported as 1.36.
`COc1ccc(-c2cc3n(n2)CCC(=O)N3Cc2ccc(C(=O)NCCN3CCCCC3)cc2)cc1` was tested, and the “% Inhibition” value was 10% and the Z score was -1.2.
With `O=C(N[C@@H](Cn1nccn1)c1ccccc1)c1ccncc1` the “% Inhibition” value was -13% and the Z score was 1.97.
For `CC(C)[C@@H](C(=O)NCc1cccc(C(F)(F)F)c1)N1CCCS1(=O)=O`, the “% Inhibition” value was -4% and the Z score was 0.83.
For `CCc1ncc(CN2CCC[C@H](NC(=O)CN3CCOC3=O)CC2)cn1`, the “% Inhibition” value was 9% and the Z score was -1.74.
`COc1ccc(-n2nc(C(=O)N3CCN(C)CC3)c(=O)n(Cc3cccc(C(F)(F)F)c3)c2=O)cc1OC` was tested, and the “% Inhibition” value was -2% and the Z score was 0.34.
In the case of `CCN1CCN(c2ccc(C(=O)Nc3cccc(-c4ccc5c(c4)CCO5)c3)cc2F)CC1`, the “% Inhibition” value is reported as 18% and the Z score is reported as -2.82.
For `COc1ccc([C@@H]2C=C(c3ccc(Cl)cc3)N=C3NC(NC(=O)c4ccccc4OC)=NN32)cc1`, the “% Inhibition” value was 96% and the Z score was -8.52.
In the case of `C[C@H](NCCn1cccn1)C(=O)N1CCCCC1`, the “% Inhibition” value is reported as 3% and the Z score is reported as -0.33.
With `CCN(CCN(C)C)C(=O)c1cccc(-c2ccc3nccc(N)c3c2)c1` the “% Inhibition” value was 96% and the Z score was -13.62.
`CNc1snc(C)c1C(=O)N1CCN(Cc2ccc(-c3cccc(F)c3)s2)CC1` was tested, and the “% Inhibition” value was 2% and the Z score was -0.21.
In the case of `COc1ccc2c(c1)OC13CCN(C)CC1C2C(C(=O)c1ccccc1OC)C(=O)N3` (stereo not given), the “% Inhibition” value is reported as 58% and the Z score is reported as -6.85.
In the case of `NC(=O)Cc1nc(CC(F)(F)F)n(C2CCCCC2)n1`, the “% Inhibition” value is reported as 0% and the Z score is reported as 0.02.
`CC[C@H]1CN(Cc2cccn2-c2nccs2)CCN1C` was tested, and the “% Inhibition” value was -2% and the Z score was 0.41.
With `COc1ccc(CCNc2nc(-c3ccc(OC)cc3)c3c(N)n(-c4ccc(OC)cc4)nc3n2)cc1` the “% Inhibition” value was -13% and the Z score was 2.28.
`COc1cc(C)c(S(=O)(=O)N2CCc3cc4ccccc4nc32)cc1C` was tested, and the “% Inhibition” value was -10% and the Z score was 1.11.
In the case of `N#Cc1c(NC(=O)Nc2cn3ccccc3c2C#N)cn2ccccc12`, the “% Inhibition” value is reported as 65% and the Z score is reported as 1.13.
With `Oc1cccc(CN2CCC3(CC2)C[C@H](c2ccccc2)CN(C2CC2)C3)c1` the “% Inhibition” value was 76% and the Z score was -2.68.
With `CC(C)c1ncc(CN(C)S(=O)(=O)N(C)C2CCCCC2)cn1` the “% Inhibition” value was -9% and the Z score was 1.04.
For `Cc1ccc(N(C)C(C)C)c(C(=O)NC[C@H]2CCC3(CCOCC3)O2)c1`, the “% Inhibition” value was -1% and the Z score was 0.19.
`C[C@H]1CN=C2C=C(N3CCN(C(=O)Nc4ccccc4C(F)(F)F)CC3)N=CN21` was tested, and the “% Inhibition” value was -11% and the Z score was 1.77.
In the case of `COc1cccc(-c2cc(O)cc(CC[C@H]3CCCCN3)c2)n1`, the “% Inhibition” value is reported as 80% and the Z score is reported as -13.26.
In the case of `CC(C)N(Cc1ccccc1)C(=O)Cc1csc(-c2cccnc2)n1`, the “% Inhibition” value is reported as -7% and the Z score is reported as 0.9.
For `Cc1oc(-c2cccc(F)c2)[n+]([O-])c1C`, the “% Inhibition” value was 5% and the Z score was -0.64.
With `CCCN(CCC)C(=O)c1cc(F)ccc1OC` the “% Inhibition” value was -10% and the Z score was 1.09.
With `CCC(=O)Nc1ccc(Oc2c(C)c(C(=O)O)nn2-c2ccccc2C)c(S(=O)(=O)N[C@@H](C)CC)c1` the “% Inhibition” value was -10% and the Z score was 0.97.
`CCC(C(=O)Nc1ccc2c(c1)CN(CCc1ccccc1)C(=O)C(C)O2)c1ccccc1` (stereo not given) was tested, and the “% Inhibition” value was -7% and the Z score was 0.66.
In the case of `Cc1ccc(CN2CCN([C@H]3CCN(Cc4ccccc4)C3)CC2)nn1`, the “% Inhibition” value is reported as 6% and the Z score is reported as -0.85.
In the case of `CCCc1nnsc1C(=O)N1CCc2nc(NC(=O)OCC)sc2C1`, the “% Inhibition” value is reported as -5% and the Z score is reported as 1.08.
In the case of `COc1cc(C)c(-c2ccc(C(=O)N3CCCCCC3)cc2)cn1`, the “% Inhibition” value is reported as -10% and the Z score is reported as 1.56.
With `COc1ccc(-c2cc(N3CC[C@H](NC(=O)c4ccc(C)cc4)C3)[nH]n2)cc1` the “% Inhibition” value was -10% and the Z score was 1.05.
For `COc1c(C)cc(C(=O)[C@H]2CCCN(c3cc(N)ncn3)C2)cc1C`, the “% Inhibition” value was 78% and the Z score was -15.48.
For `O=C(CN1CCN(CC(=O)c2ccccc2)CC1)c1ccccc1`, the “% Inhibition” value was 0% and the Z score was -0.02.
In the case of `CCCN1C(=O)c2ccccc2N2C(=O)CC[C@@]12C(=O)Nc1cccc(NC(C)=O)c1`, the “% Inhibition” value is reported as 8% and the Z score is reported as -1.31.
`CCN1C[C@]2(CCCN(C(=O)c3ccccc3N3CCCC3)C2)CCC1=O` was tested, and the “% Inhibition” value was 7% and the Z score was -1.03.
For `CCOc1cccc(-c2ccc3nc(-c4cccc(OC)c4)c(CCC(=O)NCCc4ccc(OC)c(OC)c4)n3c2)c1`, the “% Inhibition” value was 22% and the Z score was -4.22.
For `Cc1ccc(C2=C[C@@H](c3ccc(C)cc3)n3nc(NC(=O)c4cccc(Cl)c4)nc3N2)cc1`, the “% Inhibition” value was 16% and the Z score was -2.03.
In the case of `CCNC(=O)O[C@@H]1CC[C@]2(C)C(CC[C@@H](O)[C@H]2CC(=O)NCc2cccs2)[C@]1(C)CO` (stereo not given in full), the “% Inhibition” value is reported as -4% and the Z score is reported as 0.6.
With `Cc1c(Cl)cccc1NC(=O)c1sccc1S(=O)(=O)N1CCc2ccccc2C1` the “% Inhibition” value was 1% and the Z score was -0.1.
In the case of `CCn1c(-c2cc(NC(=O)c3ccc4c(c3)OCO4)[nH]n2)cc2ccc(OC)cc21`, the “% Inhibition” value is reported as 52% and the Z score is reported as -0.45.
`Cc1ccc([C@H]2C(=O)N(C3CCC(C)CC3)CC(=O)N2C2CCCCCCC2)cc1` (stereo not given in full) was tested, and the “% Inhibition” value was -6% and the Z score was 0.82.
`Cc1cc(NC(=O)C(=O)NC2CC(C)CC(C)(C)C2)n(-c2nc3c(c(=O)[nH]2)CCC3)n1` (stereo not given) was tested, and the “% Inhibition” value was 85% and the Z score was -13.4.
In the case of `CCc1c2c(=O)n(-c3nc4ccccc4s3)[nH]c2cc(=O)n1CCCN1CCOCC1`, the “% Inhibition” value is reported as 81% and the Z score is reported as -10.48.
With `O=c1[nH]nc(-c2ccc(Cl)cc2)c2cn(-c3ccc(Cl)cc3)nc12` the “% Inhibition” value was -14% and the Z score was 1.65.
`CCOc1ccc2c(n1)CCN(C(=O)c1ccsc1)C2` was tested, and the “% Inhibition” value was 36% and the Z score was 1.41.
For `CCCN(CCC)C(=O)CN1CCN(Cc2ccc3c(c2)CCO3)CC1`, the “% Inhibition” value was -11% and the Z score was 1.43.
For `O=C(Nc1onc2c1CCC2)c1cccc2ccccc12`, the “% Inhibition” value was 20% and the Z score was -2.27.
With `CCc1c(C)nn2c(c1C)c(-c1ccccc1)[n+]1c(C)c(CC)c(C)nc21` the “% Inhibition” value was 53% and the Z score was -10.21.
For `CCc1cnc(CN2CCC[C@H]2c2noc(CC)n2)o1`, the “% Inhibition” value was -10% and the Z score was 1.41.
`Cc1cc(O)nc2ccc(NC(=O)c3cccc(F)c3)cc12` was tested, and the “% Inhibition” value was 5% and the Z score was -0.52.
`CN1CCC[C@@H]1CCNC1CCN(c2ccc3c(c2)CCC3)CC1` was tested, and the “% Inhibition” value was 21% and the Z score was -2.96.
For `CC[C@H](C)[C@@H](CN(C)C)NC(=O)CCc1ccncc1`, the “% Inhibition” value was 20% and the Z score was -2.58.
For `O=C(c1cccc(-n2cnnn2)c1)N1CCN(C(c2ccccc2)c2ccccc2)CC1`, the “% Inhibition” value was 10% and the Z score was -1.28.
With `CCN(CC)c1nc2cc(C(=O)NCc3ccc(C)cc3)ccc2c(=O)n1Cc1ccccc1` the “% Inhibition” value was 5% and the Z score was -0.78.
For `Cc1c(-c2n[nH]c3c2CN(C(=O)c2csnn2)CC3)cccc1C(F)(F)F`, the “% Inhibition” value was -12% and the Z score was 1.03.
`CCN(CC)S(=O)(=O)c1ccc2c(c1)nnn2CCNC(=O)Nc1cccc(F)c1` was tested, and the “% Inhibition” value was 26% and the Z score was -2.96.
For `CCOc1cccc(C(=O)N[C@H]2CCN(Cc3ccccn3)C[C@@H]2O)c1`, the “% Inhibition” value was 2% and the Z score was -0.4.
For `CS(=O)(=O)N1C[C@H]2CC[C@@H](C1)N(CC(=O)N1CCc3ccccc31)C2`, the “% Inhibition” value was -9% and the Z score was 1.92.
In the case of `NC(=O)[C@@H]1CN(Cc2ccc(-c3ccc(Cl)cc3)s2)CCO1`, the “% Inhibition” value is reported as -11% and the Z score is reported as 1.78.
For `C[C@H](Nc1ccc(C#N)cn1)c1cccc(-n2cccn2)c1`, the “% Inhibition” value was 0% and the Z score was 0.03.
With `COc1cc(CNCCN2CCOCC2)ccc1OCc1cccc(C)c1` the “% Inhibition” value was 42% and the Z score was -5.6.
`CCn1cc(CN2CCN3C(=O)N(c4ccccc4)C(=O)[C@@H]3C2)cn1` was tested, and the “% Inhibition” value was -2% and the Z score was 0.24.
